Test results taken from PubChem BioAssay (Tox21).
Values without a mark were called inactive. Inconclusive results are not listed. Entries that show only a call come without a potency. The source made the active and inactive calls. Unless noted, calls come from the whole dose curve; as a rule, active = well fitted curve in the direction sought with a large enough effect in the repeat runs; inconclusive = weak or mixed curves; inactive = no such curve, though single readings can be large; an effect the other way counts as inactive or inconclusive.

Assays:
[1] = qHTS assay for small molecule agonists of the p53 signaling pathway (AID 651631; calls by dose curve; note: nearly all actives have a fitted effect of over 15% in size)
Method in brief: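 Beta-lactamase reporter activity under p53 response elements was quantified in HCT-116 cells by FRET fluorescence, following 16 h incubation with test compounds at 37 °C and 2 h substrate development at room temperature.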

[2] = qHTS assay for small molecules that induce genotoxicity in human embryonic kidney cells expressing luciferase-tagged ATAD5 (AID 651632); note: nearly all actives have a fitted effect of over 15% in size
Method in brief: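 DMSO vehicle served as the control. HEK293T reporter cells, 16 hr at 37C, then 30 min Amplite at room temperature; ATAD5 induction is measured as luciferase activity.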

[3] = qHTS assay for small molecule agonists of the p53 signaling pathway - cell viability (AID 651633; calls by dose curve;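 note: p53RE-bla HCT reporter cells with a stable beta-lactamase p53 reporter; series mostly up to about 83 µM; nearly all actives have a fitted effect of over 30% in size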)
Method in brief: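 p53RE-bla cells, seeded at 4,000 per well and rested 5 h at 37 C/5% CO2, received compounds in DMSO for 16 h at 37 C. CellTiter-Glo was then added, and luminescence was read after 30 min at room temperature to gauge cytotoxicity.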

[4] = qHTS assay for small molecules that induce genotoxicity in human embryonic kidney cells expressing luciferase-tagged ATAD5 - cell viability (AID 651634; calls by dose curve; note: nearly all actives have a fitted effect of over 25% in size)
Method in brief: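 Here HEK293T cells with the ATAD5 luciferase reporter are incubated with test compounds for 15.5 hr, and cytotoxicity is then gauged by measuring protease activity in live cells using fluorescence.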

[5] = qHTS assay for small molecule disruptors of the mitochondrial membrane potential - cell viability (AID 720634; calls by dose curve;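 note: human HepG2 liver cancer cells; series mostly up to about 83 µM; nearly all actives have a fitted effect of over 20% in size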)
Method in brief: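 Viability of HepG2 cells is scored from ATP content by luminescence; cells are exposed to compound for 1 hr at 37 C and 5% CO2, then dosed with m-MPI dye before the CellTiter-Glo reagent.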

[6] = qHTS assay for small molecule disruptors of the mitochondrial membrane potential (AID 720635); note: potency is the fitted concentration of half-maximal effect
Method in brief: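 HepG2 cells (2,000/well) attached overnight at 37C, then took compound for 1 hr at 37C, 5% CO2. Mito-MPS dye was added for 30 min; fluorescence was read at 490/535 nm (monomers) and 540/590 nm (aggregates).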

[7] = qHTS assay to test for compound auto fluorescence at 590 nm (red) in HepG2 cells (AID 720674)
Method in brief: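 Intrinsic compound fluorescence in the red window (Ex/Em 540/590 nm) is measured in attached HepG2 cells exposed for 1 hr, DMSO vehicle as baseline, benchmarked to Rose Bengal sodium.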

[8] = qHTS assay to test for compound auto fluorescence at 535 nm (green) in HepG2 cells (AID 720675)
[9] = qHTS assay to test for compound auto fluorescence at 460 nm (blue) in HEK293 cells (AID 720678)
Method in brief: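 HEK293 cells (2,000 per well, medium with 10% dialyzed FBS) attached for 4-5 hr at 37C, then received compound and stood overnight at 37C, 5% CO2. Blue fluorescence was read at Ex/Em 405/460 nm and expressed relative to triamterene.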

[10] = qHTS assay to test for compound auto fluorescence at 590 nm (red) in HEK293 cells (AID 720679)
Method in brief: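 HEK293 cells (2,000/well, medium with 10% dialyzed FBS) attached for 4-5 hr at 37C, received 23 nL compound and were incubated overnight at 37C, 5% CO2. Red fluorescence was then read at 540/590nm Ex/Em, referenced to Rose Bengal sodium.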

CC(C)c1ccc(C=O)cc1
outcome [1]: inactive
outcome [2]: inactive
outcome [3]: inactive
Potency [4]: inactive
outcome [5]: inactive
Potency [6]: inactive
outcome [7]: inactive
outcome [8]: inactive
outcome [9]: inactive
outcome [10]: inactive

CNCCS(=O)(=O)O
outcome [1]: inactive
outcome [2]: inactive
outcome [3]: inactive
Potency [4]: inactive
outcome [5]: inactive
Potency [6]: inactive
outcome [7]: inactive
outcome [8]: inactive
outcome [9]: inactive
outcome [10]: inactive

CC(C)=CCC[C@@](C)(O)[C@H]1CC=C(C)CC1
outcome [1]: inactive
outcome [2]: inactive
outcome [3]: inactive
Potency [4]: inactive
outcome [5]: inactive
Potency [6]: inactive
outcome [8]: inactive
outcome [9]: inactive
outcome [10]: inactive

O=C(O)CSCC(=O)NC1CCSC1=O (stereo not given)
outcome [1]: inactive
outcome [2]: inactive
outcome [3]: inactive
Potency [4]: inactive
outcome [5]: inactive
Potency [6]: inactive
outcome [7]: inactive
outcome [8]: inactive
outcome [9]: inactive
outcome [10]: inactive

COC(=O)/C=C\C(=O)O
outcome [1]: inactive
outcome [2]: inactive
outcome [3]: inactive
Potency [4]: inactive
outcome [5]: inactive
Potency [6]: inactive
outcome [7]: inactive
outcome [8]: inactive
outcome [9]: inactive
outcome [10]: inactive

CC(C)COC(=O)c1ccccc1
outcome [1]: inactive
outcome [2]: inactive
outcome [3]: inactive
Potency [4]: inactive
outcome [5]: inactive
Potency [6]: inactive
outcome [7]: inactive
outcome [8]: inactive
outcome [9]: inactive
outcome [10]: inactive

CCCCCc1cccc(=O)o1
outcome [1]: inactive
outcome [2]: inactive
outcome [3]: inactive
Potency [4]: inactive
outcome [5]: inactive
Potency [6]: inactive
outcome [7]: inactive
outcome [8]: inactive
outcome [9]: inactive
outcome [10]: inactive

CC(C)OC(=O)OCOP(=O)(CO[C@H](C)Cn1cnc2c(N)ncnc21)OCOC(=O)OC(C)C
outcome [1]: inactive
outcome [2]: inactive
outcome [3]: inactive
Potency [4]: inactive
outcome [5]: inactive
Potency [6]: inactive
outcome [7]: inactive
outcome [8]: inactive
outcome [9]: inactive
outcome [10]: inactive

CCCc1ccc(O)cc1
outcome [1]: inactive
outcome [2]: inactive
outcome [3]: inactive
Potency [4]: inactive
outcome [5]: inactive
Potency [6]: 54.5 µM (active)
outcome [7]: inactive
outcome [8]: inactive
outcome [9]: inactive
outcome [10]: inactive

CC(=O)OC1CCCCC1C(C)(C)C (stereo not given)
outcome [1]: inactive
outcome [2]: inactive
outcome [3]: inactive
Potency [4]: inactive
outcome [5]: inactive
Potency [6]: inactive
outcome [7]: inactive
outcome [8]: inactive
outcome [9]: inactive
outcome [10]: inactive

O=Cc1cc2ccccc2o1
outcome [1]: inactive
outcome [2]: inactive
outcome [3]: inactive
Potency [4]: inactive
outcome [5]: inactive
Potency [6]: inactive
outcome [7]: inactive
outcome [8]: inactive
outcome [9]: inactive
outcome [10]: inactive

CCCCCCCCCCCCCCCCCCOCCO
outcome [1]: inactive
outcome [2]: inactive
outcome [3]: inactive
Potency [4]: inactive
outcome [5]: inactive
Potency [6]: inactive
fluorescence, relative to Rose Bengal [7]: 0.105% [at 18.6 µM]
fluorescence, % of fluorescein control [8]: 0.0331% [at 18.6 µM]
fluorescence, % of triamterene [9]: -0.176% [at 18.6 µM]
fluorescence, % of fluorescent control [10]: -0.175% [at 18.6 µM]

CC(N)CCCC(C)(C)O (stereo not given)
outcome [1]: inactive
outcome [2]: inactive
outcome [3]: inactive
Potency [4]: inactive
outcome [5]: inactive
Potency [6]: inactive
outcome [8]: inactive
outcome [9]: inactive
outcome [10]: inactive

C[Si]1(C)O[Si](C)(C)O[Si](C)(C)O[Si](C)(C)O[Si](C)(C)O1
outcome [1]: inactive
outcome [2]: inactive
outcome [3]: inactive
Potency [4]: inactive
outcome [5]: inactive
Potency [6]: inactive
outcome [7]: inactive
outcome [8]: inactive
outcome [9]: inactive
outcome [10]: inactive

CCOC(CN1CCN(CC(C)C(=O)c2ccccc2)CC1)c1ccccc1 (stereo not given)
outcome [1]: inactive
outcome [2]: inactive
outcome [3]: inactive
Potency [4]: inactive
outcome [5]: inactive
Potency [6]: inactive
outcome [7]: inactive
outcome [8]: inactive
outcome [9]: inactive
outcome [10]: inactive

Cc1ccc(C(C)NC(=O)[C@@H](NC(=O)OC(C)C)C(C)C)cc1 (stereo not given in full)
outcome [1]: inactive
outcome [2]: inactive
outcome [3]: inactive
Potency [4]: inactive
outcome [5]: inactive
Potency [6]: inactive
outcome [7]: inactive
outcome [8]: inactive
outcome [9]: inactive
outcome [10]: inactive

Cc1cccc(Cl)c1
outcome [1]: inactive
outcome [2]: inactive
outcome [3]: inactive
Potency [4]: inactive
outcome [5]: inactive
Potency [6]: inactive
outcome [7]: inactive
outcome [8]: inactive
outcome [9]: inactive
outcome [10]: inactive

CC1c2ccccc2CN1NC(=O)c1ccc(Cl)c(S(N)(=O)=O)c1 (stereo not given)
outcome [1]: inactive
outcome [2]: inactive
outcome [3]: inactive
Potency [4]: inactive
outcome [5]: inactive
Potency [6]: inactive
outcome [7]: inactive
outcome [8]: inactive
outcome [9]: inactive
outcome [10]: inactive

OC[C@H]1O[C@@H](O[C@@H]2[C@@H](CO)O[C@](O)(CO)[C@H]2O)[C@H](O)[C@@H](O)[C@H]1O
outcome [1]: inactive
outcome [2]: inactive
outcome [3]: inactive
Potency [4]: inactive
outcome [5]: inactive
Potency [6]: inactive
outcome [8]: inactive
outcome [9]: inactive
outcome [10]: inactive

Cc1ccccc1C(N)=O
outcome [1]: inactive
outcome [2]: inactive
outcome [3]: inactive
Potency [4]: inactive
outcome [5]: inactive
Potency [6]: inactive
outcome [7]: inactive
outcome [8]: inactive
outcome [9]: inactive
outcome [10]: inactive

C/C(CC(C)C)=N\O
outcome [1]: inactive
outcome [2]: inactive
outcome [3]: inactive
Potency [4]: inactive
outcome [5]: inactive
Potency [6]: inactive
outcome [8]: inactive
outcome [9]: inactive
outcome [10]: inactive

N#CCC(=O)NN
outcome [1]: inactive
outcome [2]: inactive
outcome [3]: inactive
Potency [4]: inactive
outcome [5]: inactive
Potency [6]: inactive
outcome [7]: inactive
outcome [8]: inactive
outcome [9]: inactive
outcome [10]: inactive

O=C(CN1CCNCC1)NC1CCCCC1
outcome [1]: inactive
outcome [2]: inactive
outcome [3]: inactive
Potency [4]: inactive
outcome [5]: inactive
Potency [6]: inactive
outcome [7]: inactive
outcome [8]: inactive
outcome [9]: inactive
outcome [10]: inactive

c1ccc(-c2nn[nH]n2)cc1
outcome [1]: inactive
outcome [2]: inactive
outcome [3]: inactive
Potency [4]: inactive
outcome [5]: inactive
Potency [6]: inactive
outcome [8]: inactive
outcome [9]: inactive
outcome [10]: inactive
